# Data reported in the supplement of paper PMC7411054.
# Experiments:
# Details in all cases: treatment time: 24 h
# A549-ACTB-RAB5A [1] = assay: lowest phenotypically active concentration; higher = less potent
# Outline: (§1)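 Each of fifteen gene-edited A549, HepG2 and WPMY1 reporter lines, marked with BFP for segmentation and GFP and RFP/FusionRed, was treated in four wells at 0.3, 1, 3 or 9 µM for 24 h prior to live imaging. Normalisation of per-well live-cell features used solvent control wells. Deviation needed ≥3 of 4 wells beyond the 95th percentile of control Euclidean distances, and reproducibility needed a median replicate Pearson correlation above the 95th percentile of non-replicates. Both were required for phenotypic activity.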
# A549-CANX-COX4 [2] = assay: as above
# Outline: as §1
# A549-GM130-SQSTM1 [3] = assay: as above
# Outline: as §1
# HepG2-TP53BP1-CLTA [4] = assay: as above
# Outline: as §1
# HepG2-TUBA1B-RELA [5] = assay: as above
# Outline: as §1
# A549-ACTB-RAB5A [6] = assay: phenotypically active (imaging signature differs from DMSO and reproducible) at any of 0.3-9 uM (binary (1 = active, 0 = inactive)); higher = active
# Outline: as §1
# A549-CANX-COX4 [7] = assay: as above
# Outline: as §1
# A549-GM130-SQSTM1 [8] = assay: as above
# Outline: as §1
# A549-TP53BP1-CLTA = assay: as above
# Outline: as §1
# A549-TUBA1B-RELA = assay: as above
# Outline: as §1
# HepG2-ACTB-RAB5A = assay: as above
# Outline: as §1
# HepG2-CANX-COX4 = assay: as above
# Outline: as §1
# HepG2-GM130-SQSTM1 = assay: as above
# Outline: as §1
# HepG2-TP53BP1-CLTA [9] = assay: as above
# Outline: as §1
# HepG2-TUBA1B-RELA [10] = assay: as above
# Outline: as §1
# WPMY1-ACTB-RAB5A = assay: as above
# Outline: as §1
# WPMY1-CANX-COX4 = assay: as above
# Outline: as §1
# WPMY1-GM130-SQSTM1 = assay: as above
# Outline: as §1
# WPMY1-TP53BP1-CLTA = assay: as above
# Outline: as §1
# WPMY1-TUBA1B-RELA = assay: as above
# Outline: as §1
SMILES,lowest phenotypically active concentration (A549-ACTB-RAB5A [1]),lowest phenotypically active concentration (A549-CANX-COX4 [2]),lowest phenotypically active concentration (A549-GM130-SQSTM1 [3]),lowest phenotypically active concentration (HepG2-TP53BP1-CLTA [4]),lowest phenotypically active concentration (HepG2-TUBA1B-RELA [5]),phenotypically active (A549-ACTB-RAB5A [6]),phenotypically active (A549-CANX-COX4 [7]),phenotypically active (A549-GM130-SQSTM1 [8]),phenotypically active (A549-TP53BP1-CLTA),phenotypically active (A549-TUBA1B-RELA),phenotypically active (HepG2-ACTB-RAB5A),phenotypically active (HepG2-CANX-COX4),phenotypically active (HepG2-GM130-SQSTM1),phenotypically active (HepG2-TP53BP1-CLTA [9]),phenotypically active (HepG2-TUBA1B-RELA [10]),phenotypically active (WPMY1-ACTB-RAB5A),phenotypically active (WPMY1-CANX-COX4),phenotypically active (WPMY1-GM130-SQSTM1),phenotypically active (WPMY1-TP53BP1-CLTA),phenotypically active (WPMY1-TUBA1B-RELA)
Cc1ccc(NC(=O)c2ccc(CN3CCN(C)CC3)cc2)cc1Nc1nc(-c2cccnc2)cs1 [masitinib],3 µM,9 µM,3 µM,3 µM,9 µM,1 (active),1 (active),1 (active),1 (active),1 (active),1 (active),1 (active),1 (active),1 (active),1 (active),1 (active),1 (active),1 (active),1 (active),1 (active)
Oc1ccc(-c2nc(-c3ccc(F)cc3)c(-c3ccncc3)[nH]2)cc1,3 µM,3 µM,9 µM,1 µM,3 µM,1 (active),1 (active),1 (active),1 (active),1 (active),1 (active),1 (active),1 (active),1 (active),1 (active),1 (active),1 (active),1 (active),1 (active),1 (active)
C=CC(=O)Nc1cccc(Nc2nc(Nc3ccc(OCCOC)cc3)ncc2F)c1,3 µM,3 µM,9 µM,9 µM,9 µM,1 (active),1 (active),1 (active),1 (active),1 (active),1 (active),1 (active),1 (active),1 (active),1 (active),1 (active),1 (active),1 (active),1 (active),1 (active)
Cc1cnc(NC(=O)Nc2cc(Br)c(C)cc2OC[C@@H]2CNCCO2)cn1,3 µM,3 µM,3 µM,1 µM,1 µM,1 (active),1 (active),1 (active),1 (active),1 (active),1 (active),1 (active),1 (active),1 (active),1 (active),1 (active),1 (active),1 (active),1 (active),1 (active)
COc1cc2nc(N3CCCN(C)CC3)nc(NC3CCN(Cc4ccccc4)CC3)c2cc1OC,≤ 0.3 µM,1 µM,≤ 0.3 µM,1 µM,≤ 0.3 µM,1 (active),1 (active),1 (active),1 (active),1 (active),1 (active),1 (active),1 (active),1 (active),1 (active),1 (active),1 (active),1 (active),1 (active),1 (active)
CN(C)c1ccc(C(=O)NCCCCCCC(=O)NO)cc1,≤ 0.3 µM,≤ 0.3 µM,1 µM,1 µM,≤ 0.3 µM,1 (active),1 (active),1 (active),1 (active),1 (active),1 (active),1 (active),1 (active),1 (active),1 (active),1 (active),1 (active),1 (active),1 (active),1 (active)
CCOC(=O)CCNc1cc(N2CCc3ccccc3CC2)nc(-c2ccccn2)n1,3 µM,9 µM,9 µM,3 µM,3 µM,1 (active),1 (active),1 (active),1 (active),1 (active),1 (active),1 (active),1 (active),1 (active),1 (active),1 (active),1 (active),1 (active),1 (active),1 (active)
Nc1ncnc2c1nc(Cl)n2C1O[C@H](CO)[C@@H](O)[C@H]1O (stereo not given in full) [8-Chloroadenosine],1 µM,1 µM,1 µM,3 µM,3 µM,1 (active),1 (active),1 (active),1 (active),1 (active),1 (active),1 (active),1 (active),1 (active),1 (active),1 (active),1 (active),1 (active),1 (active),1 (active)
CCNC(=O)c1noc(-c2cc(C(C)C)c(O)cc2O)c1-c1ccc(CN2CCOCC2)cc1,≤ 0.3 µM,≤ 0.3 µM,≤ 0.3 µM,≤ 0.3 µM,≤ 0.3 µM,1 (active),1 (active),1 (active),1 (active),1 (active),1 (active),1 (active),1 (active),1 (active),1 (active),1 (active),1 (active),1 (active),1 (active),1 (active)
OC[C@H]1O[C@@H](n2cnc3c(NCc4ccco4)ncnc32)[C@H](O)[C@@H]1O [Kinetin riboside],1 µM,3 µM,3 µM,3 µM,1 µM,1 (active),1 (active),1 (active),1 (active),1 (active),1 (active),1 (active),1 (active),1 (active),1 (active),1 (active),1 (active),1 (active),1 (active),1 (active)
Nc1ccc(-c2ccc3ncc4ccc(=O)n(-c5cccc(C(F)(F)F)c5)c4c3c2)cn1 [Torin 2],≤ 0.3 µM,≤ 0.3 µM,≤ 0.3 µM,≤ 0.3 µM,≤ 0.3 µM,1 (active),1 (active),1 (active),1 (active),1 (active),1 (active),1 (active),1 (active),1 (active),1 (active),1 (active),1 (active),1 (active),1 (active),1 (active)
